Screens from PubChem BioAssay.
An excerpt weighted towards active compounds, which were near 4.1% of everything screened.
ssDAF12 agonist – S. stercoralis DAF-12 nuclear receptor activators, primary screen, cell-based, luminescence, HEK293, GRIP1 co-expression, lit1-tk-luc; Nuclear hormone receptor DAF-12 (Strongyloides stercoralis); activation, % at 6.8 µM; HEK293 ssDAF-12/GRIP1 lit1-tk-luc reporter; % of 3 µM dafachronic acid response; actives 1% (n = 370,000);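 active means activation above the mean over all tested compounds plus 3 SD, cut at about 0.9% in these data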;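 further: 0% = DMSO-only wells and 100% = 3 µM delta7-dafachronic acid wells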
DAX1 inh-1 – DAX1 (NR0B1) inhibitors, primary screen, cell-based, HEK293, Gal4-DAX1, luciferase luminescence. HEK293 Gal4-DAX1 luciferase reporter. inhibition, % at 6.75 µM. actives 0.99% (n = 340,000). AID 504766, 2011;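 active means inhibition above the mean over all tested compounds plus 3 SD, cut at about 4.2% in these data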;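 further: 0% = DAX1-transfected cells with DMSO and 100% = empty-vector control cells with DMSO; inhibition shows as a rise in luminescence from relieved DAX1 repression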
hgDAF12 agonist – H. glycines DAF-12 receptor agonists, primary screen, cell-based, luminescence, HEK293, GAL4 fusion, UAS-luciferase; HEK293 GAL4-hgDAF12 UAS-luciferase reporter, agonist luminescence; normalized to butyrate control; activation, % at 6.8 µM; actives 1.8% (n = 370,000); AID 687014, 2013;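 active means activation above a cutoff set at the mean of all screened compounds plus 3 SD, cut at about 10% in these data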;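 further: 0% = DMSO wells and 100% = sodium butyrate wells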
DAX1 inh-2 – DAX1 (NR0B1) inhibitors on StAR promoter, primary screen, cell-based, luminescence, SF-1 (NR5A1), full-length DAX-1; HEK293T StAR-luciferase reporter, SF-1/DAX-1 repression relief; inhibition, % at 6.8 µM; actives 1.1% (n = 370,000);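 active means inhibition above the mean over all tested compounds plus 3 SD, cut at about 3.6% in these data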;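 further: 0% = DAX-1 cells with DMSO and 100% = cells lacking DAX-1 with DMSO; higher inhibition means more luminescence from relief of DAX-1 repression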
hcDAF-12 act – H. contortus DAF-12 nuclear receptor activators, primary screen, cell-based, luminescence, HEK293, lit1-tk-luc reporter. activation, % at 6.8 µM. HEK293 hcDAF-12 lit1-tk-luc reporter; 0% DMSO, 100% Δ7-dafachronic acid. actives 1.4% (n = 370,000);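 active means activation above the mean of all tested compounds plus 3 SD, cut at about 5.5% in these data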;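 further: 100% = response to 3 µM Δ7-dafachronic acid high control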
DAX1 inh confirm – DAX1 (NR0B1) inhibitors relieving SF-1 repression, confirmation, cell-based, luminescence, HEK293T, full-length DAX-1, SF-1 activated StAR promoter; shares compounds with DAX1 inh-2; HEK293T StAR-promoter luciferase reporter, SF-1/DAX-1 repression; inhibition, % at 6.8 µM; actives 87% (n = 2,400); AID 652134, 2013;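 active means inhibition above the average of every tested compound plus 3 SD, cut at about 3.8% in these data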;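 further: 0% = DAX-1 cells with DMSO and 100% = no DAX-1 control cells with DMSO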
Target sequence (P51843 whole entry, looked up): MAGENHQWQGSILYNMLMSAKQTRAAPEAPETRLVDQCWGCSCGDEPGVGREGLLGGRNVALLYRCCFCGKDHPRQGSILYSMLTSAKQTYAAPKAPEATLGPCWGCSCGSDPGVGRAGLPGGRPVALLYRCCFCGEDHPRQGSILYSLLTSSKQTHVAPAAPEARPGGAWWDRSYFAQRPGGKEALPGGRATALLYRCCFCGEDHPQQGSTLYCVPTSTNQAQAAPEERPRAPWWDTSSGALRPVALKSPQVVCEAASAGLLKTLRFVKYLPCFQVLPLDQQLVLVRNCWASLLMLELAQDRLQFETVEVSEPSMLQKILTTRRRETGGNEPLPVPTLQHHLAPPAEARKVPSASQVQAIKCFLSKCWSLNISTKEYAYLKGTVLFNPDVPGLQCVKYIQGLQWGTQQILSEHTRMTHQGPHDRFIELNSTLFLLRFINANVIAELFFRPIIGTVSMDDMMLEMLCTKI
SF1 mutant ctr – StAR reporter signal changes without DAX1, counter-screen for DAX1 inhibitor project, cell-based, luminescence, AF-2 mutant SF-1, transactivation; HEK293 StAR-luciferase, SF-1 AF2 mutant; actives 78% (n = 2,400); shares compounds with DAX1 inh-2; inhibition, % at 6.8 µM;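 active means inhibition above the mean of all tested compounds plus 3 SD, cut at about 3% in these data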;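 further: 0% = DAX-1 transfected cells with DMSO and 100% = cells without DAX-1 with DMSO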
An asterisk follows results filed as active; . = no result shown.

SMILES	ssDAF12 agonist	DAX1 inh-1	hgDAF12 agonist	DAX1 inh-2	hcDAF-12 act	DAX1 inh confirm	SF1 mutant ctr
O=C(Nc1ccc(Cl)cc1)OC[C@@H]1CSCCS(=O)(=O)N1	-0.3	.	0.9	5.0*	0.2	1.6	0.5
Cc1cc(Cl)ccc1NC(=S)N1CCN(Cc2ccccc2)CC1	-1.9	-0.2	-2.7	-0.8	-3.4	.	.
CC1=NC(=O)C(N=Nc2ccccc2C(=O)O)N1c1ccccc1 (stereo unspecified)	-0.3	.	4.8	0.3	4.2	.	.
CCCCCCN1C[C@@H](O)[C@H](n2cc(COC(=O)c3ccccc3)nn2)C[C@@H]1c1ccccc1	-0.6	1.4	-2.3	4.6*	-1.6	-0.6	-0.7
Cc1cnc(C(=O)OCC(=O)NC(C)CCc2ccccc2)cn1 (stereo unspecified)	-1.0	1.2	0.9	-0.1	0.1	.	.
C=CCN1C(=O)[C@@H](CC(=O)NCc2cccs2)[C@]2(C(=O)OC)CCCCC=C12	-1.2	.	0.9	-0.6	-0.4	.	.
COc1cccc(-c2nnc(SCC(=O)Nc3cc(C)ccc3OC)n2N)c1	-1.1	0.0	-0.7	-1.0	2.9	.	.
O=C(CCc1nnc(C2(c3ccc(Cl)cc3)CCC2)o1)NC1CC1	-1.7	-0.3	0.8	-0.6	-0.2	.	.
O=C(CN1CCN(Cc2ccc(F)cc2)CC1)Nc1nc2ccccc2s1	0.2	1.1	0.6	-0.4	2.7	.	.
CCc1nc2ccc(C(=O)N3CCN(C)CC3)cn2c1N(C)CCCc1ccccc1	-0.2	.	0.0	0.2	-0.7	.	.
O=C(Nc1cccnc1)c1noc2c1CCCC2	-1.2	0.0	5.7	2.0	1.7	.	.
Cc1occc(=O)c1O	-1.3	-0.6	-2.3	0.7	-0.5	.	.
O=C(CCNC(=O)c1ccc([N+](=O)[O-])cc1)Nc1ccc(F)cc1	-1.1	0.2	-0.3	-0.4	-2.7	.	.
Cc1ccc2nc(SC(C)C(=O)N3CCOCC3)[nH]c2c1 (stereo unspecified)	-0.5	1.5	11.2*	7.3*	3.8	6.2*	5.0*
O=C(NN=Cc1ccc2c(c1)OCO2)c1ccccc1	0.7	3.2	9.6	5.3*	6.0*	11.3*	5.8*
O=C(NCCc1c[nH]c2ccccc12)OCc1cn(Cc2c(F)cccc2F)nn1	-1.1	.	0.9	-0.4	-2.6	.	.
CC(=O)c1cccc(NC(=O)c2ccc3c(c2)CCCC3)c1	-0.6	1.8	12.5*	8.2*	2.1	8.8*	5.4*
Cc1ccc(-c2nc3ccc(Cl)cn3c2CC2CCCCC2)cc1	0.5	.	12.6*	4.8*	7.1*	8.5*	5.5*
O=C(Nc1ccc2c(c1)OCO2)c1ccccn1	0.2	0.7	11.4*	8.8*	1.8	9.9*	7.1*
Cc1ccc2nc(-c3ccc(Cl)cc3)c(Cc3ccccc3C(F)(F)F)n2c1	-0.7	.	11.8*	7.7*	1.9	3.7*	3.7*
Cc1ccccc1NC(=O)c1ccc(-c2ccc(Cl)cc2Cl)o1	-1.2	0.3	0.3	0.4	0.1	.	.
Cc1nc2cc(NC(=O)c3ccco3)ccc2n1C	0.3	-0.1	12.2*	7.7*	1.8	11.4*	7.4*
COc1cc(NC2c3ccccc3C(=O)N2c2ccc(C)cn2)cc(OC)c1OC (stereo unspecified)	0.1	3.8	8.1	6.1*	2.0	3.1	3.1*
